Assay outcomes as filed in PubChem BioAssay.
HT1080 IDH1KD tx: kills HT-1080 cells with IDH1 knockdown; AID 686971; actives 2% (n = 360,000); HT-1080 IDH1 knockdown viability, ATP luminescence, 48 h; Potency, µM (series often up to 46.1 µM), for the others: at the top dose activity, negative = toxicity, hits mostly cytotoxic;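 note: potency is the fitted concentration of half-maximal effect; 0% = DMSO wells and -100% = cell-free medium wells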
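Assay cells: HT-1080 with IDH1 knockdown, 750 per well, RPMI/5% FBS. Exposure: 48 h at 37 °C following 2 h pre-incubation. Read: CellTiter-Glo luminescence; fitted concentration-response, curve class assigned.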
IL1B secr inh: inflammasome signaling inhibition, IL-1 beta readout; THP-1 LPS/ATP IL-1B secretion, AlphaLISA, 16 h; active compounds read low; activity change, % at 57.5 µM; actives 4.7% (n = 360,000); in the data active = activity change below about -50%; inconclusive = mostly about -30% to -49%
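THP-1 cells pretreated 1 hr with compounds (up to 57.5 uM final), then stimulated with LPS (250 ng/mL final) plus ATP (1.25 mM final); secreted IL-1B measured by AlphaLISA after 16 hr, decreased signal indicating inhibition.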
HT1080NT lethal: kills 2HG-producing HT-1080-NT fibrosarcoma cells; HT-1080-NT fibrosarcoma viability, CellTiter-Glo ATP luminescence, 48 h; Potency, µM (titrated, usually from 46.1 µM), for the others: at the highest dose activity, negative = less viability, hits mostly cytotoxic; actives 1.6% (n = 360,000);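 note: NT is the 2HG producing partner of a matched IDH1 knockdown line; potency is the fitted concentration of half-maximal effect; 0% = DMSO-treated cells and -100% = media-only wells without cells; nearly all actives have a fitted effect of over 55% in size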
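Viability of the 2HG-overproducing fibrosarcoma line after 48 hours of compound exposure at 37 degrees C was determined by luminescence with CellTiter-Glo, and concentration-effect curves were then fitted and categorized.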
TDP1 cell noCPT: qHTS for Inhibitors of human tyrosyl-DNA phosphodiesterase 1 (TDP1): qHTS in cells in absence of CPT. DT40 Tdp1-/- hTDP1 cells, no CPT, ATP luminescence, 48 h. Potency, µM (series often up to 46.2 µM), for the others: top-dose activity change, negative = growth inhibition, usual class: inhibitors. actives 15% (n = 420,000). AID 686978, 2013; note: potency is the fitted concentration of half-maximal effect; nearly all actives have a fitted effect of over 55% in size
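Camptothecin absent (DMSO only). Human TDP1-complemented DT40 knockout cells, 400 cells/well, 37 °C for minimum 48 hr; ATP measured via CellTiter-Glo, 30 min dark incubation, luminescence.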
uPA generation: blocks generation of uPA at the cell surface | Potency, µM (highest dose often 38.3 µM), inactives show top-dose activity change, negative = inhibition, most hits filed as inhibitors | cell surface uPA generation assay, qHTS | actives 0.31% (n = 330,000) | AID 540303; active = well fitted inhibition curve with a large enough effect; inconclusive = small, poorly fitted or top-dose-only effect; inactive = no such curve, though single readings can be large or run the other way; tested in mouse RAW 264.7 cells; note: potency is the fitted concentration of half-maximal effect; nearly all actives have a fitted effect of over 55% in size
DT40 TDP1 CPT: DT40-hTDP1 cell growth loss with CPT | Potency, µM (titrated, usually from 46.2 µM), inactives show at the highest dose activity change, negative = growth inhibition, hits mostly inhibitors | actives 12% (n = 420,000) | chicken DT40 Tdp1-/-;hTDP1 cells + 20 nM CPT, ATP luminescence, 48 h; note: potency is the fitted concentration of half-maximal effect; nearly all actives have a fitted effect of over 55% in size
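Cell growth measured by CellTiter-Glo luminescence after a minimum 48 h, 37 C compound exposure with 20 nM CPT in Tdp1-knockout DT40 cells stably expressing hTDP1, seeded 400/well; qHTS titration format.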
* hit, by the source's call; [ ] = dose if it differs, or a comment. The list is not random: actives were taken first. Their share in the collection is about 19%. Unless noted, calls come from the whole dose curve; as a rule, active = well fitted curve in the direction sought with a large enough effect; inconclusive = small, poorly fitted or top-dose-only effect, or another doubt; inactive = no such curve, though single readings can be large; an effect the other way counts as inactive or inconclusive. Unless noted, % is set by controls: 0 for no effect and ±100 for the full control effect.

For COc1ccc(N(C(=O)CCl)C(C(=O)NC2CCCCC2)c2cccnc2)cc1 (configuration not stated) the results were HT1080 IDH1KD tx 5.8µM*, IL1B secr inh -102*, HT1080NT lethal 7.3µM*, TDP1 cell noCPT 2.3µM*, uPA generation -11% and DT40 TDP1 CPT 3.3µM*.
`COc1cccc2cc(-c3nc4sc5c(c4c(=O)[nH]3)CCC(C(C)(C)C)C5)c(=O)oc12` (configuration not stated) gave TDP1 cell noCPT 14% and DT40 TDP1 CPT -3%.
For Cc1ccc(NC(=O)CSc2ncc3c(n2)-c2ccccc2N(C)S3(=O)=O)c(Cl)c1 the results were TDP1 cell noCPT 0.65µM* and DT40 TDP1 CPT 0.73µM*.
`CCOC(=O)N1CCN(C(=O)c2cc3c(=O)n(C)c4ccccc4c3n2C)CC1` gave HT1080 IDH1KD tx 0%, IL1B secr inh -12, HT1080NT lethal 7%, TDP1 cell noCPT 16µM*, uPA generation 2% and DT40 TDP1 CPT 21µM*.
For O=c1[nH]c2ccccc2cc1-c1nnn(-c2ccccc2)n1 the results were HT1080 IDH1KD tx 9%, IL1B secr inh 21, HT1080NT lethal 17%, TDP1 cell noCPT inconclusive, uPA generation -14% and DT40 TDP1 CPT 16µM*.
For COc1ccc(C(CNC(=O)C(C)Sc2ccccc2)N2CCOCC2)cc1 (configuration not stated) the results were HT1080 IDH1KD tx 14%, IL1B secr inh -11, HT1080NT lethal 15%, TDP1 cell noCPT -3%, uPA generation -1% and DT40 TDP1 CPT -11%.
O=C1c2ccc([N+](=O)[O-])cc2C(=O)N1Cc1cccnc1 was read as HT1080 IDH1KD tx 9%, IL1B secr inh 19, HT1080NT lethal 13%, TDP1 cell noCPT 14%, uPA generation -3% and DT40 TDP1 CPT 6%.
Cn1ccc2c(-c3ccc(C(=O)O)cc3)cc3c(c21)C1CCC3C1 (configuration not stated) was read as HT1080 IDH1KD tx 1%, IL1B secr inh 33, HT1080NT lethal 2%, TDP1 cell noCPT -12% and DT40 TDP1 CPT -13%.
Cc1ccc(-c2csc(NCCn3c(-c4ccncc4)nc4cc(C(F)(F)F)ccc43)n2)cc1 was read as HT1080 IDH1KD tx 1%, IL1B secr inh inconclusive, HT1080NT lethal -2%, TDP1 cell noCPT inconclusive, uPA generation 1% and DT40 TDP1 CPT 29µM*.
Screening CCCOc1ccc(S(=O)(=O)n2cc(F)c(=O)[nH]c2=O)cc1 returned HT1080 IDH1KD tx -3%, IL1B secr inh 21, HT1080NT lethal 0%, TDP1 cell noCPT inconclusive, uPA generation -15% and DT40 TDP1 CPT inconclusive.
`COC(=O)c1[nH]nc(C(=O)OC(C)(C)C)c1-c1ccccc1` gave HT1080 IDH1KD tx -1%, IL1B secr inh 44, HT1080NT lethal 8%, TDP1 cell noCPT 13µM*, uPA generation -1% and DT40 TDP1 CPT 16µM*.
`CCc1ccccc1Nc1nn2c(=O)c3ccc(C(=O)NC(C)c4ccccc4)cc3nc2s1` (configuration not stated) gave TDP1 cell noCPT 15µM* and DT40 TDP1 CPT 15µM*.
`Clc1ccc(CCNc2ncnc3c2nnn3Cc2ccccc2)cc1` gave HT1080 IDH1KD tx inconclusive, IL1B secr inh -21, HT1080NT lethal -5%, TDP1 cell noCPT inconclusive, uPA generation 0% and DT40 TDP1 CPT -22%.
`O=C1c2oc3ccccc3c(=O)c2C(c2ccc(O)cc2)N1c1nccs1` (configuration not stated) gave HT1080 IDH1KD tx -1%, IL1B secr inh -9, HT1080NT lethal -1%, TDP1 cell noCPT -29%, uPA generation -6% and DT40 TDP1 CPT -7%.
`COc1ccc(NS(=O)(=O)c2cc(NC(=O)c3ccccc3F)ccc2N2CCCC2)cc1` gave HT1080 IDH1KD tx 0%, IL1B secr inh -23, HT1080NT lethal -12%, TDP1 cell noCPT inconclusive, uPA generation 3% and DT40 TDP1 CPT inconclusive.
For CCOc1cc(O)c(-c2[nH]ncc2-c2nc(C)cs2)cc1CC the results were HT1080 IDH1KD tx -28%, IL1B secr inh 5, HT1080NT lethal -18%, TDP1 cell noCPT 21µM*, uPA generation -5% and DT40 TDP1 CPT 23µM*.
Screening COc1ccc2cc(CN(C(=O)Nc3ccccc3)C3CCCC3)c(=O)[nH]c2c1 returned HT1080 IDH1KD tx -25%, IL1B secr inh 7, HT1080NT lethal -14%, TDP1 cell noCPT -19%, uPA generation -3% and DT40 TDP1 CPT inconclusive.
`Cc1ccc(-n2c(=O)c3cccnc3n2CC(=O)Nc2ccc(C)cc2Cl)cc1` gave TDP1 cell noCPT 13µM* and DT40 TDP1 CPT inconclusive.
CN1CCN(NC(=O)/C=C/c2cccc(Cl)c2)CC1 was read as HT1080 IDH1KD tx -7%, IL1B secr inh 3, HT1080NT lethal -9%, TDP1 cell noCPT 17%, uPA generation 4% and DT40 TDP1 CPT 4%.
`O=C1NC(c2ccc(-c3ccccc3[N+](=O)[O-])o2)C(C(=O)c2ccc(F)cc2)C(O)(C(F)(F)F)N1` (configuration not stated) gave HT1080 IDH1KD tx inconclusive, IL1B secr inh 0, HT1080NT lethal -30%, TDP1 cell noCPT inconclusive, uPA generation 5% and DT40 TDP1 CPT inconclusive.
Cc1ccccc1NC(=O)c1cccc2c1C(=O)N(C1CCCCC1)C2 was read as HT1080 IDH1KD tx 14%, IL1B secr inh 15, HT1080NT lethal 5%, TDP1 cell noCPT inconclusive, uPA generation 3% and DT40 TDP1 CPT inconclusive.
`CC(C)Oc1ccc2c(c1)OC(c1ccccc1)(C(F)(F)F)NC2=O` (configuration not stated) gave HT1080 IDH1KD tx -1%, IL1B secr inh 37, HT1080NT lethal 4%, TDP1 cell noCPT 26µM*, uPA generation 0% and DT40 TDP1 CPT inconclusive.
`CC(C)C(=O)N1CCN(c2ccc(NC(=O)c3cccs3)cc2)CC1` gave HT1080 IDH1KD tx 2%, IL1B secr inh inconclusive, HT1080NT lethal 1%, TDP1 cell noCPT inconclusive, uPA generation -3% and DT40 TDP1 CPT inconclusive.
For Cc1cc(C)c2c(=O)c3c(oc2c1)C(=O)N(CCCOC(C)C)C3c1ccccc1F (configuration not stated) the results were TDP1 cell noCPT inconclusive and DT40 TDP1 CPT 5%.
For O=C(COC(=O)c1ccccc1NC(=O)c1ccccc1)c1cccc([N+](=O)[O-])c1 the results were HT1080 IDH1KD tx 7%, IL1B secr inh 0, HT1080NT lethal 9%, TDP1 cell noCPT 0%, uPA generation 5% and DT40 TDP1 CPT -5%.
For COc1cccc(CNC(=O)CN2C(=O)N(c3cc(C)ccc3C)S(=O)(=O)c3ccccc32)c1OC the results were TDP1 cell noCPT 23µM* and DT40 TDP1 CPT 13µM*.
`COc1cc2nc(N(C)C)c(CNC3CCOC(C)(C)C3)cc2c(OC)c1OC` (configuration not stated) gave TDP1 cell noCPT -23% and DT40 TDP1 CPT -7%[9.04 µM].
CN1CCCCC1(C)C(=O)NCc1ccc(C(C)(C)C)cc1 (configuration not stated) was read as HT1080 IDH1KD tx -3%, IL1B secr inh -5, HT1080NT lethal -2%, TDP1 cell noCPT -7% and DT40 TDP1 CPT -17%.
